Experimental data published in article PMC4336329 (PLoS ONE, 2015).
In all, about 310,000 compounds went through this assay and about 14,000 (4.5%) showed an effect of 50% or more. The effect is printed as a negative number. What follows is part of a selection rich in strong results, with near analogues and random picks from the rest.
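Note: peak tail current of the secondary pulse compared with the same well before compound.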

These compounds were tested against human ether-à-go-go-related gene (hERG) potassium channel (human, UniProt Q12809) (assay: primary screen, population patch clamp on CHO cells stably expressing hERG; higher = less effect of the substance).
human ether-à-go-go-related gene (hERG) potassium channel, sequence (Q12809 whole entry, looked up): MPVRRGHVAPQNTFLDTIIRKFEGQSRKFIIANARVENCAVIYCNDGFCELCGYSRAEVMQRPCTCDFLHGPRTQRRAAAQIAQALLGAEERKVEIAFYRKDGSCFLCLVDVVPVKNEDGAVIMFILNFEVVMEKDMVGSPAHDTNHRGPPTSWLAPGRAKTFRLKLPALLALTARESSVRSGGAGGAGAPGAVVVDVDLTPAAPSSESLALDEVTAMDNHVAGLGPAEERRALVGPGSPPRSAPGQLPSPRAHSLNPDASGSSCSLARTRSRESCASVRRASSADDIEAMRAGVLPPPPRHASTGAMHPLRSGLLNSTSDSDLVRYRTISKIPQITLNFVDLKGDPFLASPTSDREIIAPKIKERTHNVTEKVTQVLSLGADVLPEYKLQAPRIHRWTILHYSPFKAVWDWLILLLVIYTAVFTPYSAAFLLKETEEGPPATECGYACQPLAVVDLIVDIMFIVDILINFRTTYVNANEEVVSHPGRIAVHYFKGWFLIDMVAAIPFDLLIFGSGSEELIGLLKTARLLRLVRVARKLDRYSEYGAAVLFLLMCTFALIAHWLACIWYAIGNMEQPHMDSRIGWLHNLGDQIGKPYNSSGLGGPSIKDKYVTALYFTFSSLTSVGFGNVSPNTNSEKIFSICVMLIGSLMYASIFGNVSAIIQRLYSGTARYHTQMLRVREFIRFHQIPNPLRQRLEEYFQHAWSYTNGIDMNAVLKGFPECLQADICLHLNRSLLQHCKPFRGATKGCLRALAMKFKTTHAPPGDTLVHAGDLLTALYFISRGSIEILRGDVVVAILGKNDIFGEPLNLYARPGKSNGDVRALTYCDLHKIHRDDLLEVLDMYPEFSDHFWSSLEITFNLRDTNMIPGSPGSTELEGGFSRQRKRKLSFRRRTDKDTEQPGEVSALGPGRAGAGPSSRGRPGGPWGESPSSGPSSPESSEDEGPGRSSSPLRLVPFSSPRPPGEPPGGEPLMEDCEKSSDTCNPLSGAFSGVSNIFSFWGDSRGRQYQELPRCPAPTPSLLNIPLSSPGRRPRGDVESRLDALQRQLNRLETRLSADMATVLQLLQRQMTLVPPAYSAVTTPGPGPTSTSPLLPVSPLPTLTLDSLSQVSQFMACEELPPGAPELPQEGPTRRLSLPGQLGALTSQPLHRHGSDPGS
Method: Briefly, Chinese hamster ovary (CHO) cells stably expressing the hERG channel were dislodged from tissue culture flasks and dispensed into PPC plates. […] During the recording, background leak currents were estimated by a 100 ms step to -80 mV from an initial holding potential of -70 mV and subtracted from the subsequent current measurement. The campaign was conducted in two phases using slight differences in recording protocol. In the first phase, the initial voltage pulse used a 100 ms step to -30 mV from a holding potential of -70 mV, a 2 s conditioning step to +25 mV, and a 2 s test step to -30 mV. During the second phase of the screen, the potential during the conditioning step was raised to +45 mV. In both phases of the campaign, a secondary voltage pulse was applied using the same parameters as the second phase initial pulse. The initial and secondary pulses were applied in the absence of compound, and upon application of 1 μM and 10 μM test concentrations. […]
In the case of `CN1C(=O)C2ON(c3ccccc3)C(c3cccs3)C2C1=O` (centres unmarked), the “hERG current change (%, negative = inhibition) at 10uM” value is reported as -13.6%. `COC(=O)C1Cc2c([nH]c3ccccc23)C(C)N1` (centres unmarked) was tested, and the “hERG current change (%, negative = inhibition) at 10uM” value was -9.61%. With `CCCn1c(SCC(=O)c2ccc3c(c2)OCCO3)n[nH]c1=O` the “hERG current change (%, negative = inhibition) at 10uM” value was 22.6%. For `Cc1cccc(NC(=S)N/N=C2\CC(C)(C)Oc3ccc(O)cc32)c1`, the “hERG current change (%, negative = inhibition) at 10uM” value was 8.34%. `Cc1cccc(C)c1NC(=O)CSc1nnc(-c2ccoc2C)n1CCc1ccccc1` was tested, and the “hERG current change (%, negative = inhibition) at 10uM” value was -46.3%. For `COc1ccccc1/C=C1\SC(=S)N(NS(=O)(=O)c2ccccc2)C1=O`, the “hERG current change (%, negative = inhibition) at 10uM” value was 8.33%. In the case of `CCn1cnc2cc(NCc3ccccc3Cl)ccc21`, the “hERG current change (%, negative = inhibition) at 10uM” value is reported as -52.1%. In the case of `S=C(NCc1ccco1)Nc1ccccc1Cl`, the “hERG current change (%, negative = inhibition) at 10uM” value is reported as -52%. With `COC(=O)c1c(SCC(=O)NC2CCCCC2)[nH]c2ccccc2c1=O` the “hERG current change (%, negative = inhibition) at 10uM” value was -0.717%. `CCN1CCN(c2cc(C)nc(-c3ccccc3O)n2)CC1` was tested, and the “hERG current change (%, negative = inhibition) at 10uM” value was -58.9%. In the case of `COc1ccc(CNCc2cn(-c3cccc(F)c3)nc2-c2ccc(C)o2)cc1`, the “hERG current change (%, negative = inhibition) at 10uM” value is reported as -55.5%. With `COc1ccc(N2CC(C(=O)OCC(=O)c3ccc(C)cc3)CC2=O)cc1` (centres unmarked) the “hERG current change (%, negative = inhibition) at 10uM” value was 13.9%. For `COc1ccc(Cn2c(-c3ccc(OC)cc3)nc3ccccc32)cc1`, the “hERG current change (%, negative = inhibition) at 10uM” value was -36.9%. With `O=C(c1ccccc1)N1N=C(c2ccc(F)cc2)CC1(O)C(F)(F)F` (centres unmarked) the “hERG current change (%, negative = inhibition) at 10uM” value was -5.31%. With `CC1CCc2c(nc3sc4c(c3c2N)CCCC4)C1` (centres unmarked) the “hERG current change (%, negative = inhibition) at 10uM” value was -11.5%. With `Cc1ccc2nc(-c3cccc(Br)c3)cc(C(=O)NC3CC3)c2c1` the “hERG current change (%, negative = inhibition) at 10uM” value was 13.7%. `Nn1c(COc2ccc(Cl)cc2)nc2ccccc2c1=O` was tested, and the “hERG current change (%, negative = inhibition) at 10uM” value was -34.8%. For `CCCCOC(=O)Cn1c(=N)n(CCN2CCOCC2)c2ccccc21.Cl`, the “hERG current change (%, negative = inhibition) at 10uM” value was -36.3%. With `COc1ccccc1N1CCN(C(=O)CN(c2ccc(C)c(C)c2)S(C)(=O)=O)CC1` the “hERG current change (%, negative = inhibition) at 10uM” value was -6.02%. `O=C1Cc2cc(NS(=O)(=O)c3cc(F)ccc3F)cc3c2N1CCC3` was tested, and the “hERG current change (%, negative = inhibition) at 10uM” value was -2.87%. `Cc1ccc2c(c1)C1CN(C)CCC1N2C(=O)CCCN1C(=O)c2cccc3cccc(c23)C1=O` (centres unmarked) was tested, and the “hERG current change (%, negative = inhibition) at 10uM” value was -57.4%. In the case of `Cc1ccc(SCC(=O)NCc2ccco2)cc1`, the “hERG current change (%, negative = inhibition) at 10uM” value is reported as 3.39%. In the case of `O=C(CCc1ccccc1)N1CCN(c2ccc(F)cc2)CC1`, the “hERG current change (%, negative = inhibition) at 10uM” value is reported as -23%. With `CC1(C)CC2(CCO1)OC(=O)CC2C(=O)Nc1ccccc1Cl` (centres unmarked) the “hERG current change (%, negative = inhibition) at 10uM” value was 1.54%. With `CCOC(=O)CNC(=S)N(CCCN1CCCCC1)Cc1cccs1` the “hERG current change (%, negative = inhibition) at 10uM” value was -62.6%. In the case of `CCCCNC(=O)[C@H]1C[C@H]1[C@@H](O)[C@H](CO)NC(=O)[C@H](CC(C)C)NC(=O)OC(C)(C)C`, the “hERG current change (%, negative = inhibition) at 10uM” value is reported as 16.1%. With `COc1ccc(CN2CCN(CC3CC3)CC2CCO)c(C)c1C` (centres unmarked) the “hERG current change (%, negative = inhibition) at 10uM” value was -0.714%. In the case of `Cc1cc(S(=O)(=O)Nc2ccc(C(=O)NCC(c3ccco3)N3CCCC3)cc2)ccc1F` (centres unmarked), the “hERG current change (%, negative = inhibition) at 10uM” value is reported as -50.6%. `CCOC(=O)c1ccc(-c2ccc3c(c2)CCC3)nc1C` was tested, and the “hERG current change (%, negative = inhibition) at 10uM” value was 12.6%. For `CCOC(=O)N1CCc2c(sc(NC(=O)CCS(=O)(=O)c3ccccc3)c2C(N)=O)C1`, the “hERG current change (%, negative = inhibition) at 10uM” value was -10.8%. In the case of `O=C(NC1CCCN(c2ccc(C(F)(F)F)cn2)C1)c1ccncc1` (centres unmarked), the “hERG current change (%, negative = inhibition) at 10uM” value is reported as -69.2%. For `CC(=O)N1CCN(C(=S)NCCc2ccccc2)CC1`, the “hERG current change (%, negative = inhibition) at 10uM” value was -4.66%. `Cc1cc(C)cc(N(CC(=O)Nc2ccc(C(F)(F)F)cc2)S(=O)(=O)c2c(C)[nH]c(=O)[nH]c2=O)c1` was tested, and the “hERG current change (%, negative = inhibition) at 10uM” value was -88%. With `O=C(Nc1ccnn1C1CCN(C(=O)Cc2cccc(Cl)c2)CC1)C1CC1` the “hERG current change (%, negative = inhibition) at 10uM” value was -7.34%. `CC(=O)Nc1ccc(S(=O)(=O)NCC(=O)OCC(=O)N2CCCc3ccccc32)cc1` was tested, and the “hERG current change (%, negative = inhibition) at 10uM” value was 4.4%. `CCCCCn1c2c(c(=N)c3ccccc31)CCC2.I` was tested, and the “hERG current change (%, negative = inhibition) at 10uM” value was -71.2%. With `CCN(CC)CCn1c(=S)[nH]c2cc(Cl)ccc2c1=O` the “hERG current change (%, negative = inhibition) at 10uM” value was -63.2%. `Cc1nc(N2CCN(S(=O)(=O)c3ccc(Br)cc3)CC2)c2c(C)c(C)sc2n1` was tested, and the “hERG current change (%, negative = inhibition) at 10uM” value was -10.7%. With `Cc1c(Cl)ccc2c(C(=O)O)cc(-c3ccccc3)nc12` the “hERG current change (%, negative = inhibition) at 10uM” value was -1.96%. For `O=C(c1cccc(Cl)c1)C1CCCN(C(=O)c2ccc3c(c2)OCO3)C1` (centres unmarked), the “hERG current change (%, negative = inhibition) at 10uM” value was -34.1%. With `COc1cccc(NC(=O)N2CCC(C(N)=O)(N3CCCCC3)CC2)c1` the “hERG current change (%, negative = inhibition) at 10uM” value was 6.17%. For `COc1ccc(-c2noc(=O)n2Cc2ccc(C#N)cc2)cc1`, the “hERG current change (%, negative = inhibition) at 10uM” value was -70.1%. In the case of `CC1Cc2ccccc2N1C(=O)c1cc2sccc2n1Cc1ccccc1` (centres unmarked), the “hERG current change (%, negative = inhibition) at 10uM” value is reported as 7.64%. `Clc1ccc2oc(-c3cccnc3)nc2c1` was tested, and the “hERG current change (%, negative = inhibition) at 10uM” value was -14.9%. In the case of `Cc1cccc(N2C(=O)CC(N(O)c3ccccc3)C2=O)c1` (centres unmarked), the “hERG current change (%, negative = inhibition) at 10uM” value is reported as 9.2%. `CNC(=O)c1cc2cc(OC)ccc2oc1=N` was tested, and the “hERG current change (%, negative = inhibition) at 10uM” value was 10.4%. `COc1ccc(S(=O)(=O)N2CCCC(C(=O)NCc3ccc(F)cc3)C2)cc1` (centres unmarked) was tested, and the “hERG current change (%, negative = inhibition) at 10uM” value was 6.39%.
